The results in this text go back to PubChem BioAssay (Tox21).

Records with an inconclusive call do not appear. Entries that show only a call come without a potency. A number with no mark means an inactive call. Activity calls are given as the source filed them. Calls follow the shape of the dose curve; as a rule, active = well fitted curve in the direction sought with a large enough effect in the repeat runs; inconclusive = weak or mixed curves; inactive = no such curve, though single readings can be large; an effect the other way counts as inactive or inconclusive. Non-standard residues stand in square brackets, D forms with d. Residues, ends and D or L forms follow the SMILES beside them. *: point of attachment. Sta = CC(C)C[C@H](N)[C@@H](O)CC(=O)O; Isovaleryl = CC(C)CC(=O)*
Also: nearly all actives have a fitted effect of over 45% in size.

The first test is described as follows: A CellTox Green Cytotoxicity Assay to monitor cytotoxicity in HepG2 cells - 24 hour (AID 1224878). The conditions noted are these: CellTox Green fluorescence; series mostly up to 76.8 µM. In outline:
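Read-out is fluorescence of a cyanine dye excluded from live cells that stains DNA of dead HepG2 cells, with signal proportional to cytotoxicity. Plates were read at 0, 8, 16, 24, 32 and 40 h after compound addition.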
For the compound `CCCC(=O)OC`, the Potency entry was “inactive”.
`Cc1ccc2ccccc2n1`: the Potency entry was “inactive”.
Regarding `CC/C=C\CCCCCCCCCCOC(C)=O`, the Potency entry is “inactive”.
In the case of `C[C@@H]1CCC[C@H](C)N1CCCC(O)(c1ccccc1)c1ccccn1` (stereo partly specified), the Potency result was “inactive”.
Take `c1cc2ccc3ccc4ccc5cccc6c(c1)c2c3c4c56`: the cytotoxicity was -19.8% [at 2.72 µM].
Regarding `CC(C)(C)C(=O)CCc1ccc(Cl)cc1`, the Potency entry is “inactive”.
For `COc1ccc(Cl)cc1C`, the Potency result was “inactive”.
Still for that read-out and setting: the value for `Cc1ccc(OC(=O)CC(C)C)cc1` was “inactive”.
Regarding `CC1(C)CC(N)CC(C)(C)N1`, the Potency result is “inactive”.
Turning to `CN(C)CCCN(C)C`, the cytotoxicity was -15.5% [at 6.97 µM].
As for `N[C@H]1C(O)O[C@H](CO)[C@@H](O)[C@@H]1O` (stereo partly specified), the Potency result was “inactive”.
Still for that read-out and setting: next, `Cc1ccc(S(=O)(=O)NC(=O)NN2CC3CCCC3C2)cc1` (stereo unspecified): “inactive”; `CCCCC(O)/C=C(C)/C=C/C=C/C(=O)N1CCCC1=O` (stereo unspecified): “inactive”.
The same measure, in the same setting: next, `CCN(CC)CC`: “inactive”; `Cc1cccc(N)n1`: “inactive”.
Still for that read-out and setting: the value for `O=C(O)Cc1ccccc1Oc1ccc(Cl)cc1Cl` was “inactive”; that for `C[n+]1ccccc1/C=N/O` was “inactive”; that for `COc1cnc(NS(=O)(=O)c2ccc(N)cc2)nc1` was “inactive”.
Take `COc1ccccc1N1CCN(CC(O)COc2cc(OC)c(OC)c(OC)c2)CC1` (stereo unspecified): the Potency result is “inactive”.
Turning to `C/C=C/C(=O)CCCC`, the Potency entry is “inactive”.
The same measure, in the same setting: the value for `CC(=O)O[C@@H]1CC2C3CCc4cc(OC(=O)c5ccccc5)ccc4C3CCC2(C)[C@H]1OC(C)=O` (stereo partly specified) was “inactive”.
Turning to `CC(C)CC(=O)N[C@H](C(=O)N[C@H](C(=O)N[C@@H](CC(C)C)[C@@H](O)CC(=O)N[C@@H](C)C(=O)N[C@@H](CC(C)C)[C@@H](O)CC(=O)O)C(C)C)C(C)C` (Isovaleryl-VV[Sta]A[Sta]-OH), the Potency result is “inactive”.
For `Cc1cc(=O)oc2cc(O[C@@H]3SC[C@@H](O)[C@H](O)[C@H]3O)ccc12`, the Potency result is “inactive”.
Regarding `CC(C)(Sc1cc(C(C)(C)C)c(O)c(C(C)(C)C)c1)Sc1cc(C(C)(C)C)c(O)c(C(C)(C)C)c1`, the Potency result is “inactive”.
On the same count and under the same terms, the value for `CC(C)(C)C(=O)NCCCC(=O)O` was “inactive”; that for `Cc1nc2ccc(Cl)cc2[nH]1` was “inactive”; that for `COC(=O)c1ccc(NC(C)=O)cc1OC` was “inactive”.
Still for that read-out and setting: the value for `Cc1ccc(O)c([N+](=O)[O-])c1` was “inactive”; that for `CCC(C)SSC(C)CC` (stereo unspecified) was “inactive”.

The next test in a line: qHTS RealTime-Glo MT Cell Viability Assay in HEK293 cells - 0 hour (AID 1224880). Also: top concentration of the series differs between compounds. The conditions noted are these: RealTime-Glo luminescence; series mostly up to 76.8 µM. In outline:
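Cells were seeded together with NanoLuc luciferase and a prosubstrate that viable cells reduce to a luciferase substrate. After a 5 h incubation at 37 C/5% CO2, compounds were added and luminescence was measured repeatedly during 40 h of treatment.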
(In qHTS, concentration-response curves come from the screen itself.)
`CCCC(=O)OC`: the Potency result was “inactive”.
With `Cc1ccc2ccccc2n1`, the Potency result was “inactive”.
Still for that read-out and setting: the value for `CC/C=C\CCOC(=O)c1ccccc1` was “inactive”; that for `C=CCON/C(CCC)=C1\C(=O)CC(C)(C)C(C(=O)OC)=C1O` was “inactive”; that for `CC(C)(C)c1ccc(N)cc1` was “inactive”.
Turning to `CC/C=C\CCCCCCCCCCOC(C)=O`, the Potency entry was “inactive”.
For the compound `C[C@@H]1CCC[C@H](C)N1CCCC(O)(c1ccccc1)c1ccccn1` (stereo partly specified), the Potency entry was “inactive”.
Turning to `c1cc2ccc3ccc4ccc5cccc6c(c1)c2c3c4c56`, the activity change, negative = cytotoxicity is -3.02% [at 2.72 µM].
In the case of `CC(C)(C)C(=O)CCc1ccc(Cl)cc1`, the Potency entry is “inactive”.
Same read-out and setting: the value for `CCCCCCCC(=O)N(C)C` was “inactive”; that for `COc1ccc(Cl)cc1C` was “inactive”; that for `Cc1ccc(OC(=O)CC(C)C)cc1` was “inactive”.
As for `CCCCN1C(=O)c2ccccc2C1=O`, the Potency entry was “inactive”.
`CCCC(=O)C(CC)Sc1ccoc1C` (stereo unspecified): the Potency result is “inactive”.
Regarding `CN(C)CCCN(C)C`, the activity change, negative = cytotoxicity was -1.25% [at 6.97 µM].
With `N[C@H]1C(O)O[C@H](CO)[C@@H](O)[C@@H]1O` (stereo partly specified), the Potency result was “inactive”.
On to `Cc1ccc(S(=O)(=O)NC(=O)NN2CC3CCCC3C2)cc1` (stereo unspecified), for which the Potency entry was “inactive”.
The same measure, in the same setting: next, `CCCCC(O)/C=C(C)/C=C/C=C/C(=O)N1CCCC1=O` (stereo unspecified): “inactive”; `CCN(CC)CC`: “inactive”; `Cc1cccc(N)n1`: “inactive”.
For `O=C(O)Cc1ccccc1Oc1ccc(Cl)cc1Cl`, the Potency entry was “inactive”.
Same read-out and setting: the value for `C[n+]1ccccc1/C=N/O` was “inactive”; that for `COc1cnc(NS(=O)(=O)c2ccc(N)cc2)nc1` was “inactive”; that for `COc1ccccc1N1CCN(CC(O)COc2cc(OC)c(OC)c(OC)c2)CC1` (stereo unspecified) was “inactive”.
The same measure, in the same setting: next, `CCCCCCCCOCCC#N`: “inactive”.
Consider `C/C=C/C(=O)CCCC`, for which the Potency result was “inactive”.
Same read-out and setting: the value for `CC(=O)O[C@@H]1CC2C3CCc4cc(OC(=O)c5ccccc5)ccc4C3CCC2(C)[C@H]1OC(C)=O` (stereo partly specified) was “inactive”.
Turning to `CC(C)CC(=O)N[C@H](C(=O)N[C@H](C(=O)N[C@@H](CC(C)C)[C@@H](O)CC(=O)N[C@@H](C)C(=O)N[C@@H](CC(C)C)[C@@H](O)CC(=O)O)C(C)C)C(C)C` (Isovaleryl-VV[Sta]A[Sta]-OH), the Potency entry was “inactive”.
As to `Cc1cc(=O)oc2cc(O[C@@H]3SC[C@@H](O)[C@H](O)[C@H]3O)ccc12`, the Potency entry was “inactive”.
As for `CC(C)(Sc1cc(C(C)(C)C)c(O)c(C(C)(C)C)c1)Sc1cc(C(C)(C)C)c(O)c(C(C)(C)C)c1`, the Potency result is “inactive”.
The same measure, in the same setting: next, `CC(C)(C)C(=O)NCCCC(=O)O`: “inactive”; `Cc1nc2ccc(Cl)cc2[nH]1`: “inactive”.
Still for that read-out and setting: the value for `O=C(O)CCC(=O)Nc1ccc(S(=O)(=O)Nc2nccs2)cc1` was “inactive”; that for `COC(=O)c1ccc(NC(C)=O)cc1OC` was “inactive”; that for `CCO[Si](CC(C)C)(OCC)OCC` was “inactive”.
On to `Cc1ccc(O)c([N+](=O)[O-])c1`, for which the Potency result is “inactive”.
Turning to `CCC(C)SSC(C)CC` (stereo unspecified), the Potency entry was “inactive”.
